Results filed as inconclusive are left out. Calls of active or inactive are those of the source. Calls come from the whole dose curve; as a rule, active = well fitted inhibition curve with a large enough effect; inconclusive = small, poorly fitted or top-dose-only effect; inactive = flat fitted curve, though single readings scatter.
Molecular target: Dual specificity protein kinase CLK4 (Homo sapiens) (UniProt Q9HAZ1)
Assay: Confirmation Assay for Inhibitors of Clk4 (Kinase-Glo Assay): KU probe
Conditions: recombinant Clk4, Kinase-Glo ATP luminescence
Description: NIH Molecular Libraries Probe Production Centers Network [MLPCN] NIH Chemical Genomics Center [NCGC] MLPCN Grant: 1R03MH084827-01 Assay Submitter (PI): Tom Misteli NCGC Assay Overview: Clk4 (Invitrogen, cat# PV3839) was assayed using ATP and the RS repeat peptide (AnaSpec cat # 61722) as substrates. Following the Clk4 reaction, the remaining ATP levels were detected using Promega Kinase-Glo technology wherein the remaining ATP from the kinase reaction is detected using Ultra-Glo luciferase and D-luciferin which generates a bioluminescence signal from the ATP.
NCGC Assay Protocol Summary: Two uL/well of substrate-buffer solution (100 uM RS peptide, 1 uM ATP, 25 mM Tris pH7.5, 10 mM MgCl2, 0.5 mM EGTA, 2.5 mM DTT, 0.01% Triton X-100 final concentration) was dispensed into 1536-well, assay plates (Greiner, solid white medium-binding plates) with Aurora Discovery BioRAPTR Flying Reagent Dispenser (FRD; Beckton-Dickenson). Using a Kalypsys pin tool equipped with a 1536-pin tool, 23 nL of compound solution was transferred to the assay plate. […] Luminescence was detected with the ViewLux plate reader (Perkin Elmer, Waltham, MA) after 5 min incubation using a 5 second exposure time and 2x binning.

Chain of Dual specificity protein kinase CLK4 (Homo sapiens) (Q9HAZ1 whole entry, looked up): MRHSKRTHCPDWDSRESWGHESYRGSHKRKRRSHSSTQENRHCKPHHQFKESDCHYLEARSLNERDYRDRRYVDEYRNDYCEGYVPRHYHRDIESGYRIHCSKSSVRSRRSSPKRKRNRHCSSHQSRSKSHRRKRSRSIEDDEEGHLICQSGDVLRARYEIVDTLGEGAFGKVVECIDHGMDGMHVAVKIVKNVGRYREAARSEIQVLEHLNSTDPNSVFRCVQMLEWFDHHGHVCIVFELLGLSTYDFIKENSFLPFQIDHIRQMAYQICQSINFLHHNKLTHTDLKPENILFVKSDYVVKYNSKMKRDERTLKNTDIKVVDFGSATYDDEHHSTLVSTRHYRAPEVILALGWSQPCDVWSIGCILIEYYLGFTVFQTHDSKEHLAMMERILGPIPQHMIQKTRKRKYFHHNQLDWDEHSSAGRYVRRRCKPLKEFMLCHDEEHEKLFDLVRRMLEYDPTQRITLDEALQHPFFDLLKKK

| Structure (SMILES) | Potency |
| --- | --- |
| Cc1cc(CNc2ccnc(-c3ccc4c(c3)OCO4)n2)cnc1F | 9.23 µM (active) |
| Clc1ccc(CNc2ccnc(-c3ccc4c(c3)OCO4)n2)cn1 | 29.2 µM (active) |

Source: PubChem BioAssay AID624094 (National Center for Advancing Translational Sciences (NCATS), 2012)
